Measurements reported in the supplement of paper PMC7724964.

Tests used:
Assay in all cases: phage ELISA signal ratio (GST-PRM binding over GST background); higher = stronger binding of peptide-phage to the PRM
[1] = molecular target: T1, ARID4A 568-634 Tudor-knot (domain begin residue: 568, domain end residue: 634), P29374
T1 chain: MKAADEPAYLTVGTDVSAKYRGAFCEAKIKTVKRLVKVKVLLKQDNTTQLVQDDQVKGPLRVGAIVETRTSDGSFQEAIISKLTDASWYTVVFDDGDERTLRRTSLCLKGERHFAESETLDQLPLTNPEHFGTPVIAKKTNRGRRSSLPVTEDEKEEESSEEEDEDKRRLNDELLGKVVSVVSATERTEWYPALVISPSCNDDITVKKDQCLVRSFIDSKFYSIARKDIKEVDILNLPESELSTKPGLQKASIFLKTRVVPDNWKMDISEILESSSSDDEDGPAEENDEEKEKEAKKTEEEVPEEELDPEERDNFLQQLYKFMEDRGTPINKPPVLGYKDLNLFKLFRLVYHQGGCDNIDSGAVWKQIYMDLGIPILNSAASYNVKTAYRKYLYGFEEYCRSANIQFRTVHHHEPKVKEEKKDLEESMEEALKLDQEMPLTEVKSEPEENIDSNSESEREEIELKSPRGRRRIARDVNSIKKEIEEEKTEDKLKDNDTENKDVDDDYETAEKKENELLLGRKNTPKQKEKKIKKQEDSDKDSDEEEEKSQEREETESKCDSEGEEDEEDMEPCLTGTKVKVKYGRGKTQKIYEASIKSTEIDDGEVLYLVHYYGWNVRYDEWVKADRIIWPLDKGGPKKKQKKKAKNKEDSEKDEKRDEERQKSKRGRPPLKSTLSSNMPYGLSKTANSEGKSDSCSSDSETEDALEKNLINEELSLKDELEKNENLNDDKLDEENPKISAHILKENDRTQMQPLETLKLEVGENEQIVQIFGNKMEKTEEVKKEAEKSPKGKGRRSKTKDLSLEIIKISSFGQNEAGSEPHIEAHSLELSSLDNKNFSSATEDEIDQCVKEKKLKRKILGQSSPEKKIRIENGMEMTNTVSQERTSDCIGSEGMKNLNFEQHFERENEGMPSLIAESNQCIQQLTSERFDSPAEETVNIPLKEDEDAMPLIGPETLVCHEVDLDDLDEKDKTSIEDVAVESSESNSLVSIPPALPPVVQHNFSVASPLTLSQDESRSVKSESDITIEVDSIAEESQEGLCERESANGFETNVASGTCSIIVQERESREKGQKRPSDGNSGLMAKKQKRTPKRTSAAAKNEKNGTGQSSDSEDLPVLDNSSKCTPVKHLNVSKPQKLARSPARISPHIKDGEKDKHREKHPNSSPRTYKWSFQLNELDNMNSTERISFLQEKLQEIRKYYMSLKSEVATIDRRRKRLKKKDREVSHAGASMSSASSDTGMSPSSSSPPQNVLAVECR
Method: (§1)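 Phage-displayed random hexadecapeptides (Cys-free, flanked by invariant Gly linkers, fused to the M13 P8 major coat protein) were selected over 5 rounds against GST-fused human PRM domains. Individual clones from rounds 4-5 were tested by phage ELISA, and positive clones binding the target but not GST were sequenced. Values are the ELISA signal ratio of target over background (GST); the background signal is given separately.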

[2] = molecular target: T2, SND1 650-910 TUDOR+SNase (domain begin residue: 650, domain end residue: 910), Q7KZF4
T2 chain: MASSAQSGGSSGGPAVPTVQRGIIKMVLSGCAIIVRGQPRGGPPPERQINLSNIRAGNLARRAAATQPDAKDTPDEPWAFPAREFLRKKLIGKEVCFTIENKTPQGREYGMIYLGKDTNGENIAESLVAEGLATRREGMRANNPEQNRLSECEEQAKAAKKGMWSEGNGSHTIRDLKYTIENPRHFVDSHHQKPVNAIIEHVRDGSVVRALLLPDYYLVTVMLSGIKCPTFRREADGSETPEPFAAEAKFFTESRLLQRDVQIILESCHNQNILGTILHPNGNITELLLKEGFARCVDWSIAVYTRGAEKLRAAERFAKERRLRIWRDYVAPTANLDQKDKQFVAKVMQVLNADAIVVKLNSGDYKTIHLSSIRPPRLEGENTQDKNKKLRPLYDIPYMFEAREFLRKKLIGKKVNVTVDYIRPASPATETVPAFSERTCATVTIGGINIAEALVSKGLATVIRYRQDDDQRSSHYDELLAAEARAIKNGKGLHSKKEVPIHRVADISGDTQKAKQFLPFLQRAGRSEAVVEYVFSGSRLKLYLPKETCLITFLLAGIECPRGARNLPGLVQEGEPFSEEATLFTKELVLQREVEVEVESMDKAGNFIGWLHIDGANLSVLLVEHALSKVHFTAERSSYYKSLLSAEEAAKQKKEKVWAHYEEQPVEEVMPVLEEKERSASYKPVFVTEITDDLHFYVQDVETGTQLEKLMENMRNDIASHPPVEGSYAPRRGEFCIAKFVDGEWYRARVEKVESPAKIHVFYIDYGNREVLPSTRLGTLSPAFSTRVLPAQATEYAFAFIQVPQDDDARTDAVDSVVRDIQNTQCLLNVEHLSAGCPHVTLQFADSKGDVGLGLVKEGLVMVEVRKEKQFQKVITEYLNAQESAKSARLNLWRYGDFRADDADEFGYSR
Method: as §1

[3] = molecular target: T3, BTN1A1 285-479 SPRY (domain begin residue: 285, domain end residue: 479), Q13410
T3 chain: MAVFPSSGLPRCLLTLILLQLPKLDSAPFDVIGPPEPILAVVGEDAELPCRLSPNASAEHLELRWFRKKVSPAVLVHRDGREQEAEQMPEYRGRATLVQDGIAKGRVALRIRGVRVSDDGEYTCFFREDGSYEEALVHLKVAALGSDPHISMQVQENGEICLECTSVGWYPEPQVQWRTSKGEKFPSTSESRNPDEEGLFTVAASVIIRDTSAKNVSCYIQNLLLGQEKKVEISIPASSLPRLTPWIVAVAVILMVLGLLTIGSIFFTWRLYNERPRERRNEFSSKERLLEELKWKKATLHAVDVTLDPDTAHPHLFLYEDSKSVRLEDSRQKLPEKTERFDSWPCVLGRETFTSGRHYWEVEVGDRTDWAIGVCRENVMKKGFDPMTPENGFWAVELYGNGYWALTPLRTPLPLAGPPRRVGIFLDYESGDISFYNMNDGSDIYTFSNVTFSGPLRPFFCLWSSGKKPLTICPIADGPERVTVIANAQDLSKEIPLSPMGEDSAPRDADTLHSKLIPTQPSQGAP
Method: as §1

[4] = molecular target: T4, ALDOA 1-364 Glycolytic (domain begin residue: 1, domain end residue: 364), P04075
T4 chain: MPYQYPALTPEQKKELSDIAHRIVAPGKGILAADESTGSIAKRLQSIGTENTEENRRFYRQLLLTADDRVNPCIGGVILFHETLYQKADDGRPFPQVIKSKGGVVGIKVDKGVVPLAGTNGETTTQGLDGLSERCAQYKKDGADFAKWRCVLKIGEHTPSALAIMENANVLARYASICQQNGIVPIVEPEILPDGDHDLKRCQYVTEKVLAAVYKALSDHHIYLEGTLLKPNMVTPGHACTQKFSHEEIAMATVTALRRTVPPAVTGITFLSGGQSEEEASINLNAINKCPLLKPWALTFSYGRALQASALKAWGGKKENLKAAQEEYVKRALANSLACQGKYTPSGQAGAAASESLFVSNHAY
Method: as §1

[5] = molecular target: T5, CAPNS1 1-268 EF-hand_8+EF-hand_5 (domain begin residue: 1, domain end residue: 268), P04632
T5 chain: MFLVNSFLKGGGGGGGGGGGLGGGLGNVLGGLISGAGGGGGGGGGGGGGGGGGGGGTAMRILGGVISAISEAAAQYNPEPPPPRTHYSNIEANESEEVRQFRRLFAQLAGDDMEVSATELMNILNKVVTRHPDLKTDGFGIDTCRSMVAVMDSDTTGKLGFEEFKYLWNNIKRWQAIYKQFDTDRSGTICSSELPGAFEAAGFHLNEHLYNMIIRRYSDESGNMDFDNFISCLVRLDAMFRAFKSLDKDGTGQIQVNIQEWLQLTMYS
Method: as §1

[6] = molecular target: CBX3 109-173 Chromo_shadow (domain begin residue: 109, domain end residue: 173), Q13185
CBX3 109-173 Chromo_shadow (domain begin residue: 109, domain end residue: 173), Q13185, sequence (Q13185 whole entry): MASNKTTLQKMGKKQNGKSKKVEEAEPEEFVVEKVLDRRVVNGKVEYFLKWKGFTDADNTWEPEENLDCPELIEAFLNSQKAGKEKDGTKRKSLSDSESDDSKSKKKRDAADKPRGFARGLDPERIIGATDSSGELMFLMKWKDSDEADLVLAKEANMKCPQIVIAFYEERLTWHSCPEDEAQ
Method: as §1

[7] = molecular target: ARF3 1-181 Arf (domain begin residue: 1, domain end residue: 181), P61204
ARF3 1-181 Arf (domain begin residue: 1, domain end residue: 181), P61204, sequence (P61204 whole entry): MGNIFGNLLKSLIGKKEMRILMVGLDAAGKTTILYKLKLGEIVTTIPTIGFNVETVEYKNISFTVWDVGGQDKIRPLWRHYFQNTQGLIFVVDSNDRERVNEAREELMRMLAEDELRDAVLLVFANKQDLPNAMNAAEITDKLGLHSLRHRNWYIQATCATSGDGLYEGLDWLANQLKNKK
Method: as §1

B1: unnamed (peptide)
chain: DGWGWDHIEIEMPYEE
[1]
  phage ELISA signal ratio: 12.4
[2]
  phage ELISA signal ratio: 8.36

B2: unnamed (peptide)
chain: WHPMDWMEHFQMMPDT
[3]
  phage ELISA signal ratio: 5.73

B3: unnamed (peptide)
chain: VQWQERYTDYTFENVT
[4]
  phage ELISA signal ratio: 24.7

B4: unnamed (peptide)
chain: WVMPGMEELNIFENMF
[1]
  phage ELISA signal ratio: 3.49

B5: unnamed (peptide)
chain: PWDEIWEDMIEWPLPQ
[1]
  phage ELISA signal ratio: 9.72

B6: unnamed (peptide)
chain: LHSNLEEWLLEDLMMW
[5]
  phage ELISA signal ratio: 18.9

B7: unnamed (peptide)
chain: YQMQQWQFSPEIWLNM
[6]
  phage ELISA signal ratio: 7.79

B8: unnamed (peptide)
chain: WTYESGEWNWYTEEKT
[4]
  phage ELISA signal ratio: 23.9

B9: unnamed (peptide)
chain: EQLEPWLMPGQSQLFG
[1]
  phage ELISA signal ratio: 9.13

B10: unnamed (peptide)
chain: GLDLDYWTMPGLETLL
[1]
  phage ELISA signal ratio: 8.9

B11: unnamed (peptide)
chain: WHVWDPVMEVFDWPEM
[4]
  phage ELISA signal ratio: 18.1

B12: unnamed (peptide)
chain: EFLWDPVQEMHVMVNE
[4]
  phage ELISA signal ratio: 5.28

B13: unnamed (peptide)
chain: DIYWGYHMTDFISQET
[7]
  phage ELISA signal ratio: 15.3

B14: unnamed (peptide)
chain: YYWDTILVDNPEWHQL
[1]
  phage ELISA signal ratio: 4.22

B15: unnamed (peptide)
chain: VNAHDMLEHWLYQDMI
[5]
  phage ELISA signal ratio: 28.3

B16: unnamed (peptide)
chain: IQKWMNFDDFATAVFH
[6]
  phage ELISA signal ratio: 11.5

B17: unnamed (peptide)
chain: QTWQERQAMMMHMMQW
[3]
  phage ELISA signal ratio: 15.7
